# Compound activity deposited in PubChem BioAssay by National Center for Advancing Translational Sciences (NCATS).
# Hits are enriched below; roughly 6% of the tested compounds scored in any of these assays.
# Tau fluor cs: counter-screen for tau fibril formation inhibitors. Potency, µM (highest dose often 57.7 µM), inactives show at the top dose activity change, negative = decrease. 280,000 tested, 0.93% active. tau K18 P301L Alexa594 fluorescence, heparin fibrillization. AID 1463; further: nearly all actives have a fitted effect of over 55% in size
#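 Human K18 P301L tau (15 uM unlabeled plus 0.24 uM Alexa 594-labeled, final) in 100 mM sodium acetate pH 7 was mixed with compound and 20 uM heparin and incubated 6 hr at 37 C.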
# Tau fibril FP: inhibitors of human tau fibril formation | P10636 | K18 P301L tau heparin fibrillization, Alexa594 FP, 6 h | Potency, µM (series often up to 57.7 µM), for the others: top-dose activity, negative = inhibition, hits mostly inhibitors | 280,000 tested, 0.39% active | AID 1468; further: nearly all actives have a fitted effect of over 55% in size
# Target sequence (P10636 561-689 P618L limits assumed): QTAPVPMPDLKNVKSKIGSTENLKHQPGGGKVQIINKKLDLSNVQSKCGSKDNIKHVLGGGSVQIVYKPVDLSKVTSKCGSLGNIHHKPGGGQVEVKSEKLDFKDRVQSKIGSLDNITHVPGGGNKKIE
#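 Read-out: fluorescence polarization of Alexa 594-labeled tau (0.24 uM), 555 nm excitation, 632 nm emission. Mixtures held 15 uM unlabeled K18 P301L, compound and 20 uM heparin, pH 7 acetate buffer, incubated 6 hr at 37 C.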
# VDR inhibitor: inhibitors of human vitamin D receptor; VDR-SRC2-3 peptide fluorescence polarization, 2 h; 400,000 tested, 0.93% active; Potency, µM, inactives show max response, negative = inhibition, usual class: inhibitors; P11473
#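 Inhibition of the VDR/SRC2-3 peptide interaction is quantified by fluorescence polarization. Compounds (23 nl, pintool) incubate with the reagents for 2 hours at ambient room temperature.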
# Sfp inh: blocks B. subtilis Sfp PPTase activity | Q9F4F7 | Biochemical Sfp PPTase activity, qHTS | Potency, µM, for inactives: largest response in the series, negative = inhibition, hits mostly inhibitors | 310,000 tested, 3.5% active | AID 1490;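 further: the enzyme is Sfp with the accession as filed and its product quenches rhodamine fluorescence; 0% = enzyme reaction without inhibitor and -100% = no enzyme wells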
#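 Sfp 15 nM + cpd, 15 min RT; start w/ rhodamine-CoA 5 uM, BHQ-2-YbbR 12.5 uM (final); 50 mM Hepes pH 7.6, 10 mM MgCl2, 0.01% NP-40, 0.01% BSA; read 525/598 nm at 0 and 30 min.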
# Tau ThT inhib: tau fibrillization inhibition (ThT binding) | P10636 | recombinant tau K18 P301L (four-repeat tau fragment), heparin-induced fibrillization, ThT fluorescence | Potency, µM (highest dose often 57.4 µM), for inactives: at the top dose activity, negative = inhibition, hits mostly inhibitors | 270,000 tested, 2.1% active; further: nearly all actives have a fitted effect of over 55% in size
#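 Heparin-induced fibrillization of the P301L-mutant K18 repeat-domain fragment of human tau was followed by ThT binding in quantitative high-throughput format.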
# PLK1 PBD inh: PLK1 (human) polo-box domain binding inhibition | P53350 | Plk1 PBD binding of FITC phosphopeptide, fluorescence polarization | Potency, µM, inactives show max response, negative = inhibition, hits mostly inhibitors | 360,000 tested, 2.8% active; further: series mostly up to about 57 µM; nearly all actives have a fitted effect of over 65% in size
# The depositor's hits bear a star; ? = inconclusive; / = no result given; [ ] = remark or other dose. The call rests on the fitted dose curve; in most records, active means well fitted curve in the direction sought with a large enough effect; inconclusive means small, poorly fitted or top-dose-only effect, or another doubt; inactive means no such curve, though single readings can be large; an effect the other way counts as inactive or inconclusive. Unless noted, on the % scale 0 is the no-effect control and ±100 the full control effect; potency means the concentration at half of the fitted maximal effect.
SMILES,Tau fluor cs,Tau fibril FP,VDR inhibitor,Sfp inh,Tau ThT inhib,PLK1 PBD inh
C=CCN(C(C(=O)OC)C(C)C)S(=O)(=O)CCl (centres undefined),/,/,-9%,15%,/,/
O=C(CSc1nc2c(c(=O)[nH]1)CCCC2)Nc1ccc(Br)cc1,-10%,-5%,7%,/,-3%,/
O=C(COc1ccc(Br)cc1)NNC(=O)c1cc(S(=O)(=O)N2CCOCC2)ccc1Cl,/,/,-11%,/,/,7%
CCc1ccc([C@@H]2CC=C(C(=O)O)[C@H](c3cccc(Cl)c3)N2S(=O)(=O)c2ccc(C)cc2)cc1,/,/,-26%,/,/,21µM*
c1ccc(-c2cn3nc4c(nc3n2)CCCC4)cc1,?,?,-4%,79µM*,?,-21%
COc1ccc(NC(=O)CSc2nc(N)c(C(=O)Nc3ccc(N(C)C)cc3)s2)cc1,?,15%,13%,-10%,2.5µM*,-7%
CCOc1cc(/C=N\Nc2nc(-c3ccc(C)cc3)c(NC(C)=O)s2)ccc1O,?,10%,-7%,-11%,20µM*,-9%
O=C(c1ccc([N+](=O)[O-])cc1)N1CCN(Cc2ccccc2[N+](=O)[O-])CC1,-7%,-1%,-1%,50µM*,-11%,-16%
Cc1cccc(C)c1NC(=O)CN1CCCCCC1,/,/,3%,14%,/,/
O=C(O)C1CC(=O)N(c2ccc3c(c2)OCCO3)C1 (centres undefined),-5%,-11%,-22%,4%,-11%,3µM*
Cc1csc(NC(=O)c2nc3nccc(C)n3n2)n1,2%,-8%,-27%,5%,2%,3.4µM*
CC(C)Cc1nc(N2CCN(C(=O)c3ccco3)CC2)c(C#N)c2c1CCC2,-4%,0%,-18%,45µM*,?,-14%
OC[C@@H](O)[C@@H](O)CCc1ccccc1,-5%,9%,5%,19%,-7%,/
CCN(C(=O)c1oc2ccc(S(=O)(=O)N3CCCCCC3)cc2c1C)c1ccccc1,-8%,5%,-4%,/,-12%,/
COc1cc(C)c(CC/C(C)=C/C=C/C(C)=O)c(C)c1C,-15%,-9%,79µM*,?,?,/
CCOC(=O)c1c(NC(=O)/C=C/C(=O)O)sc(C)c1-c1ccc(Cl)cc1,-10%,?,40µM*,12%,32µM*,-28%
COc1cccc(CN2C(=O)c3ccccc3Sc3ccc(C(=O)NCCc4ccc(Cl)cc4)cc32)c1,?,?,-5%,/,-5%,/
Nc1ccccc1Sc1ccccc1[N+](=O)[O-],-26%,9%,-5%,-2%,-15%,-4%
CCn1c(SCC(=O)N2CCN(c3ccccc3)CC2)nc2c(c1=O)SC(C)C2 (centres undefined),7%,-2%,-10%,14%,4%,-6%
O=C(C1=C[C@@H]2[C@H]3C(=O)N(c4ccc(Cl)cc4)C(=O)[C@H]3[C@@H](C(=O)c3ccc(Cl)cc3)N2C=C1)c1ccccc1,?,-19%,-5%,-3%,14µM*,-28%
O=C(Oc1ccc(C(=S)N2CCOCC2)cc1)c1ccc([N+](=O)[O-])cc1,/,/,-6%,-6%,/,-4%
CC1=NN(Cc2ccccc2)C(=O)C1C(c1ccccc1)C(C#N)C#N (centres undefined),-7%,4%,?,-2%,-15%,24µM*
O=C1NC(=O)C(Cc2ccc(OCCN3COc4ccccc4C3=O)cc2)S1 (centres undefined),/,/,-19%,4%,/,/
CC(C)CCn1c(Oc2ccccc2F)nc2c1c(=O)n(C)c(=O)n2C,-12%,?,-2%,/,-4%,/
Cc1cccc(N2C(=O)CC(Sc3nnc(C)s3)C2=O)c1 (centres undefined),-12%,-5%,-18%,-10%,?,30µM*
